The supplement of paper PMC3334620
Over roughly 33,000 sequences, “E-score (-0.5 to 0.5)” has its median near -0.04; the highest 2% begin near 0.36. Shown is part of a subset that was picked to be rich in the highest values.

Target: T1, Hmlalpha2 (UniProt P0CY09)
T1 sequence: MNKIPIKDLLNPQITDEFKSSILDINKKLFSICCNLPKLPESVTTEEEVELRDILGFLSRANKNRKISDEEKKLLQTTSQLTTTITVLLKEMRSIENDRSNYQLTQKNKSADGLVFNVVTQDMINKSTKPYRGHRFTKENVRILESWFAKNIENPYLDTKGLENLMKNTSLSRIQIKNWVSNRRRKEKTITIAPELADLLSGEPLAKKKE
Assay: PBM E-score (8-mer binding enrichment) (E-score (-0.5 to 0.5)); higher = stronger / more preferred TF binding
Details: protein concentration: 200 nM; construct: GST-full length
Experimental: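 Universal 'all 10-mer' protein binding microarrays (Agilent AMADID 015681) probed with GST-tagged S. cerevisiae TFs (full-length or DBD) made by in vitro transcription/translation (PURExpress), about 100-200 nM. Bound TF was detected with fluorescent anti-GST. Each ungapped 8-mer (which stands for itself and its reverse complement) is scored by the PBM enrichment score (E-score), a modified Wilcoxon-Mann-Whitney statistic from -0.5 to +0.5, computed with the Universal PBM Analysis Suite. Scale: above 0.35 generally sequence-specific binding.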

Row | Sequence | PBM E-score
1 | TGAAAGAA | 0.129
2 | CATCAACA | 0.297
3 | GATGGTCC | -0.0351
4 | CATCAACC | 0.0266
5 | ACTGTGTA | 0.443
6 | AATCTCCA | 0.042
7 | ACCAACAA | 0.198
8 | GTATAATA | 0.368
9 | AAATGTAA | 0.394
10 | ATGTGAAT | 0.297
11 | GGAAAAAC | 0.0566
12 | CCCTTTAC | 0.134
13 | ACTAACGG | -0.168
14 | AGGGGAGC | -0.33
15 | ATCAAAAA | 0.0225
16 | TCTTTACA | 0.445
17 | AGCTGGAC | -0.0393
18 | CCTGTGAA | 0.0484
19 | CGGGTCCA | -0.262
20 | GTGTATTA | 0.421
21 | ATGTATTA | 0.428
22 | ACACATCA | 0.183

Row | Sequence | PBM E-score
23 | AATTACTA | 0.257
24 | AAGCAGGG | -0.116
25 | TTGTACAA | 0.442
26 | ACCCCTAT | -0.208
27 | ACATGGTA | 0.397
28 | AAACATCT | 0.202
29 | CAATACAG | 0.0335
30 | GTGTTGGA | 0.224
31 | GTTTCAGA | -0.0374
32 | ATCATGCG | -0.0811
33 | CACATAAG | 0.117
34 | TGAAGGAA | -0.0399
35 | AAGATCCG | -0.207
36 | ATGTTAAC | 0.448
37 | GACATGAC | 0.29
38 | CGTAATAG | 0.246
39 | ATAACACG | 0.461
40 | TTATGCAA | 0.11
41 | CCCGGTGA | -0.242
42 | AGCCACCC | -0.289
43 | AGAGAATG | -0.0972
44 | CATTTACA | 0.442

Row | Sequence | PBM E-score
45 | CGGGCAAC | -0.261
46 | AGAATCTG | -0.187
47 | GATGTTAC | 0.304
48 | TCTTGTAA | 0.439
49 | CCATTACA | 0.435
50 | AAACACAC | 0.34
51 | GTTTTGAA | 0.315
52 | AGGGAGGC | -0.339
53 | AAATCTTC | 0.0872
54 | ACGTGTTA | 0.45
55 | ACAATTCT | 0.156
56 | CCTACAAA | 0.0287
57 | ACGGGGAA | -0.0619
58 | GAAATACA | 0.346
59 | ATCACTGG | -0.0104
60 | AGTGTGTG | 0.127
61 | ACCGACTG | -0.317
62 | AGGTGTTA | 0.256
63 | TGAAGCAA | 0.0475
64 | ACATATGC | 0.123
65 | GCAATCTA | 0.119
66 | CAGACACG | 0.0667

Row | Sequence | PBM E-score
67 | ACCAGAGA | -0.144
68 | CATTACAG | 0.326
69 | GTTATAGA | 0.368
70 | ATATGTTA | 0.384
71 | AATACATC | 0.368
72 | ATTATACA | 0.34
73 | TACGTCGA | 0.0708
74 | CTAGTTCA | 0.0551
75 | AGTTAACG | 0.248
76 | CCGTAAAC | 0.199
77 | ACATATAT | 0.27
78 | GCCATCTA | -0.19
79 | CTTGTAGA | 0.253
80 | CGGGCATC | -0.287
81 | ACAACACA | 0.405
82 | ACACGGAG | 0.315
83 | GGTAATTA | 0.25
84 | ATTCTGCA | -0.0444
85 | CGGCCTAG | -0.322
86 | ACCATGTC | 0.296
87 | ACACATAG | 0.282
